Data reported in the supplement of paper PMC11732987, “Enantioselective OTUD7B fragment discovery through chemoproteomics screening and high-throughput optimisation” (Communications Chemistry, 2025).

Columns and labels:
Test in all cases: log2 ratio of Biotin-Ahx-Ub-VS probe labelling (fragment/DMSO); higher = less target engagement (more negative = stronger competition), active = hit call of the paper (q ≤ 0.05, log2 ratio ≤ -1)
Conditions in all cases: compound concentration: 200 uM; treatment time: 3 h
USP19 = target: T1, USP19 (UniProt O94966)
T1 sequence (whole entry): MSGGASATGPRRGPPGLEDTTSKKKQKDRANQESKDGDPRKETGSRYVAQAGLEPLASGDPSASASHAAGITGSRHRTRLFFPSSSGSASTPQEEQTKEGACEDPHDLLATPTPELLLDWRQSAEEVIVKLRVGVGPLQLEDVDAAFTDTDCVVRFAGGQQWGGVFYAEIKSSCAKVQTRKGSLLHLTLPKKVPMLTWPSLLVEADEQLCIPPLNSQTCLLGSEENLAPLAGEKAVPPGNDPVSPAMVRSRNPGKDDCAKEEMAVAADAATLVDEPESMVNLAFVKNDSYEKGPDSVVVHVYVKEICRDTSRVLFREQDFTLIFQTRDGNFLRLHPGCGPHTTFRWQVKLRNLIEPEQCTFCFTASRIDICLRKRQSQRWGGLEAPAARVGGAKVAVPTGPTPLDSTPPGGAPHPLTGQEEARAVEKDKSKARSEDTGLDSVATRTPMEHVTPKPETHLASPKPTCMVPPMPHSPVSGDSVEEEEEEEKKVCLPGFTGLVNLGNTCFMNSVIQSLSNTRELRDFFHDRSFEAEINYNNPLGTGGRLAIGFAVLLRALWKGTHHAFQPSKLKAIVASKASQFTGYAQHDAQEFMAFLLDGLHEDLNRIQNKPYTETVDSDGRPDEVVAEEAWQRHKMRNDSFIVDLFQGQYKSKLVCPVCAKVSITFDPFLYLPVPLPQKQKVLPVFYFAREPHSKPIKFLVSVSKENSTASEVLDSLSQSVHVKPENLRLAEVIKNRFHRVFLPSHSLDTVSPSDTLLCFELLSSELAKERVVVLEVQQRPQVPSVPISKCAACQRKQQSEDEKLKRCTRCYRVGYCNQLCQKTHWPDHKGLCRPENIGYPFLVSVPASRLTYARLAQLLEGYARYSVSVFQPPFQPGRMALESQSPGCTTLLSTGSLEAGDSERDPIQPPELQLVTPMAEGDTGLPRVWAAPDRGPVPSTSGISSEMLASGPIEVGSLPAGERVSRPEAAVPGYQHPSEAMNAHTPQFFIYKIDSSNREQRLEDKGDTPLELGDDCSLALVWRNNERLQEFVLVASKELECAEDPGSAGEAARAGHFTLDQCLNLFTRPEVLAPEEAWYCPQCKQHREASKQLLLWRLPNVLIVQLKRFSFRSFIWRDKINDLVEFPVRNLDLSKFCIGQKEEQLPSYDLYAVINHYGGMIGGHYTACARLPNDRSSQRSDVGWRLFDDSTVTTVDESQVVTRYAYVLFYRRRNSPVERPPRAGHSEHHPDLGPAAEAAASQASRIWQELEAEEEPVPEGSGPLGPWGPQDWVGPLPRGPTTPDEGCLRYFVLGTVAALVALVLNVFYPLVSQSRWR
Procedure, shortened: (§1)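 Labelled DUBs were enriched with NeutrAvidin, digested with LysC and trypsin, and run by diaPASEF LC-MS/MS. The labelling used Biotin-Ahx-Ub-VS at 0.5 µM final for 1 h on HEK293T lysate (495 µg per sample) previously treated in triplicate with fragment at 200 µM or vehicle for 3 h. Values are average log2 fragment/vehicle ratios by unpaired t-test on global-median-normalised Spectronaut quantities of proteins with ≥2 unique peptides.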

USP22 = target: T2, USP22 (UniProt Q9UPT9)
T2 sequence (whole entry): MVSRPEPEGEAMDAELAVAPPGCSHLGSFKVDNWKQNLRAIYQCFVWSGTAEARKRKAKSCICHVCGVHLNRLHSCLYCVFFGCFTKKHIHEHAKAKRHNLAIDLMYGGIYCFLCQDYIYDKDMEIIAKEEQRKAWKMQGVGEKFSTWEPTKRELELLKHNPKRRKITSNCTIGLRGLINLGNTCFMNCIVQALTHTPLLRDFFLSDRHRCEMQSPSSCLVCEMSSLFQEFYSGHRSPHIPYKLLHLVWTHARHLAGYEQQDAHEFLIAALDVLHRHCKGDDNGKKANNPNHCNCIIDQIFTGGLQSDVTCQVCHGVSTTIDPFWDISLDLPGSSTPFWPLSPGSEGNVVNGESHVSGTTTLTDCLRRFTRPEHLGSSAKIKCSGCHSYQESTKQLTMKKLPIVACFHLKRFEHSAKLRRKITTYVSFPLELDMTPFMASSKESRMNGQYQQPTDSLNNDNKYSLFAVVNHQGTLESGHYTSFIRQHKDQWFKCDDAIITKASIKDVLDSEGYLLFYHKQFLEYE
Procedure, shortened: as §1

USP24 = USP24 (UniProt Q9UPU5)
Procedure, shortened: as §1

USP25 = target: T3, USP25 (UniProt Q9UHP3)
T3 sequence (whole entry): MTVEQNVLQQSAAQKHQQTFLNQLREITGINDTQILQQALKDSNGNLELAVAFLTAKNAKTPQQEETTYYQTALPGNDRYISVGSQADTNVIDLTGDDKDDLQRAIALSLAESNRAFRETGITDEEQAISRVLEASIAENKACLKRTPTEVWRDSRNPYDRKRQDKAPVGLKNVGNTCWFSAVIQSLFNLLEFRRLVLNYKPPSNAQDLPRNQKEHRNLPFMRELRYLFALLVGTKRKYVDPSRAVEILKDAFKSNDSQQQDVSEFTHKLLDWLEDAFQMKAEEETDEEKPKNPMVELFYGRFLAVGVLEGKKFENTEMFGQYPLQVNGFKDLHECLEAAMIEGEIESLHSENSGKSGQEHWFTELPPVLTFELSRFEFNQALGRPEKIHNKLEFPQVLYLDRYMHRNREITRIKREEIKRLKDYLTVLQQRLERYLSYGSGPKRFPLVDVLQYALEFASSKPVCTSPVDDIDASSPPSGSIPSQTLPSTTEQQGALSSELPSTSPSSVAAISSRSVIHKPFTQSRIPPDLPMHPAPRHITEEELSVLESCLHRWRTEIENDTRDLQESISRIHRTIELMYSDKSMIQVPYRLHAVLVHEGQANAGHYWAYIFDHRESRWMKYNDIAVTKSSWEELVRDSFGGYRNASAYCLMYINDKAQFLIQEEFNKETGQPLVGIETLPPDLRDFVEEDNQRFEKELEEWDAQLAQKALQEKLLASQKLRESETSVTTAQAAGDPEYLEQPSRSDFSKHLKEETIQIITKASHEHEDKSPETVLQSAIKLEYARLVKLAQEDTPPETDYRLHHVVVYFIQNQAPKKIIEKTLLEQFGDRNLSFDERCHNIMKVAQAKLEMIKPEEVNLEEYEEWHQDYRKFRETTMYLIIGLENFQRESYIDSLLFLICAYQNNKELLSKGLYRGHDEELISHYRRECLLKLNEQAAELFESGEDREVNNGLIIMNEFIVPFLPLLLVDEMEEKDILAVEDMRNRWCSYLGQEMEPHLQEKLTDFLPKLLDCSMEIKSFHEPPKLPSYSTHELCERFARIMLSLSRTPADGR
Procedure, shortened: as §1

USP28 = target: T4, USP28 (UniProt Q96RU2)
T4 sequence (whole entry): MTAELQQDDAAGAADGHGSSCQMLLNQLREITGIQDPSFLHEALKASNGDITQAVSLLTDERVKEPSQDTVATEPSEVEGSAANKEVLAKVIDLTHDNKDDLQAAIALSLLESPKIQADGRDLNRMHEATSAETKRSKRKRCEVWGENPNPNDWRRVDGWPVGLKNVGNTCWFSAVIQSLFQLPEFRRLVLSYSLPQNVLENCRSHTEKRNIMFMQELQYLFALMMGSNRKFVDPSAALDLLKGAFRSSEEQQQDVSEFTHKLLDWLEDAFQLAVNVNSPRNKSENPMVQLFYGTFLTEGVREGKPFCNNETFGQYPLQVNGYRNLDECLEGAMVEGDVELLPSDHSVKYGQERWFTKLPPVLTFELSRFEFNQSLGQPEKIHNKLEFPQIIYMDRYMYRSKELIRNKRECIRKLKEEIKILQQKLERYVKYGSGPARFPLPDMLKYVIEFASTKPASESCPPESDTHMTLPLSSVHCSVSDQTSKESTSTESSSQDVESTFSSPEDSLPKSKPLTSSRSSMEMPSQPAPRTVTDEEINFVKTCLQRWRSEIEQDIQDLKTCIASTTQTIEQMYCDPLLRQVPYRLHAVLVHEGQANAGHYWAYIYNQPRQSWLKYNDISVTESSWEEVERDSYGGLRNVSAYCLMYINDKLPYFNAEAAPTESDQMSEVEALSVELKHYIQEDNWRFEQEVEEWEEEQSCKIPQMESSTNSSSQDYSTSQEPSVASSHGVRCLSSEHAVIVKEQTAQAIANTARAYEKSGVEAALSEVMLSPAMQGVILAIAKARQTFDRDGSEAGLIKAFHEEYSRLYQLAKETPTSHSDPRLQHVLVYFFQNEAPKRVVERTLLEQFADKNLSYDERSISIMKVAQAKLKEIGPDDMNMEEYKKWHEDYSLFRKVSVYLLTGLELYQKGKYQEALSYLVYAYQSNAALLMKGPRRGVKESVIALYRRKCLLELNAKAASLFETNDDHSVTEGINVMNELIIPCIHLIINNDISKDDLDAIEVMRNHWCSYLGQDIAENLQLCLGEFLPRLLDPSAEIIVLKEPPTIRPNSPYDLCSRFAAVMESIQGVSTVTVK
Procedure, shortened: as §1

Measured: log2 ratio of Biotin-Ahx-Ub-VS probe labelling

Chain of USP24 (Q9UPU5 whole entry): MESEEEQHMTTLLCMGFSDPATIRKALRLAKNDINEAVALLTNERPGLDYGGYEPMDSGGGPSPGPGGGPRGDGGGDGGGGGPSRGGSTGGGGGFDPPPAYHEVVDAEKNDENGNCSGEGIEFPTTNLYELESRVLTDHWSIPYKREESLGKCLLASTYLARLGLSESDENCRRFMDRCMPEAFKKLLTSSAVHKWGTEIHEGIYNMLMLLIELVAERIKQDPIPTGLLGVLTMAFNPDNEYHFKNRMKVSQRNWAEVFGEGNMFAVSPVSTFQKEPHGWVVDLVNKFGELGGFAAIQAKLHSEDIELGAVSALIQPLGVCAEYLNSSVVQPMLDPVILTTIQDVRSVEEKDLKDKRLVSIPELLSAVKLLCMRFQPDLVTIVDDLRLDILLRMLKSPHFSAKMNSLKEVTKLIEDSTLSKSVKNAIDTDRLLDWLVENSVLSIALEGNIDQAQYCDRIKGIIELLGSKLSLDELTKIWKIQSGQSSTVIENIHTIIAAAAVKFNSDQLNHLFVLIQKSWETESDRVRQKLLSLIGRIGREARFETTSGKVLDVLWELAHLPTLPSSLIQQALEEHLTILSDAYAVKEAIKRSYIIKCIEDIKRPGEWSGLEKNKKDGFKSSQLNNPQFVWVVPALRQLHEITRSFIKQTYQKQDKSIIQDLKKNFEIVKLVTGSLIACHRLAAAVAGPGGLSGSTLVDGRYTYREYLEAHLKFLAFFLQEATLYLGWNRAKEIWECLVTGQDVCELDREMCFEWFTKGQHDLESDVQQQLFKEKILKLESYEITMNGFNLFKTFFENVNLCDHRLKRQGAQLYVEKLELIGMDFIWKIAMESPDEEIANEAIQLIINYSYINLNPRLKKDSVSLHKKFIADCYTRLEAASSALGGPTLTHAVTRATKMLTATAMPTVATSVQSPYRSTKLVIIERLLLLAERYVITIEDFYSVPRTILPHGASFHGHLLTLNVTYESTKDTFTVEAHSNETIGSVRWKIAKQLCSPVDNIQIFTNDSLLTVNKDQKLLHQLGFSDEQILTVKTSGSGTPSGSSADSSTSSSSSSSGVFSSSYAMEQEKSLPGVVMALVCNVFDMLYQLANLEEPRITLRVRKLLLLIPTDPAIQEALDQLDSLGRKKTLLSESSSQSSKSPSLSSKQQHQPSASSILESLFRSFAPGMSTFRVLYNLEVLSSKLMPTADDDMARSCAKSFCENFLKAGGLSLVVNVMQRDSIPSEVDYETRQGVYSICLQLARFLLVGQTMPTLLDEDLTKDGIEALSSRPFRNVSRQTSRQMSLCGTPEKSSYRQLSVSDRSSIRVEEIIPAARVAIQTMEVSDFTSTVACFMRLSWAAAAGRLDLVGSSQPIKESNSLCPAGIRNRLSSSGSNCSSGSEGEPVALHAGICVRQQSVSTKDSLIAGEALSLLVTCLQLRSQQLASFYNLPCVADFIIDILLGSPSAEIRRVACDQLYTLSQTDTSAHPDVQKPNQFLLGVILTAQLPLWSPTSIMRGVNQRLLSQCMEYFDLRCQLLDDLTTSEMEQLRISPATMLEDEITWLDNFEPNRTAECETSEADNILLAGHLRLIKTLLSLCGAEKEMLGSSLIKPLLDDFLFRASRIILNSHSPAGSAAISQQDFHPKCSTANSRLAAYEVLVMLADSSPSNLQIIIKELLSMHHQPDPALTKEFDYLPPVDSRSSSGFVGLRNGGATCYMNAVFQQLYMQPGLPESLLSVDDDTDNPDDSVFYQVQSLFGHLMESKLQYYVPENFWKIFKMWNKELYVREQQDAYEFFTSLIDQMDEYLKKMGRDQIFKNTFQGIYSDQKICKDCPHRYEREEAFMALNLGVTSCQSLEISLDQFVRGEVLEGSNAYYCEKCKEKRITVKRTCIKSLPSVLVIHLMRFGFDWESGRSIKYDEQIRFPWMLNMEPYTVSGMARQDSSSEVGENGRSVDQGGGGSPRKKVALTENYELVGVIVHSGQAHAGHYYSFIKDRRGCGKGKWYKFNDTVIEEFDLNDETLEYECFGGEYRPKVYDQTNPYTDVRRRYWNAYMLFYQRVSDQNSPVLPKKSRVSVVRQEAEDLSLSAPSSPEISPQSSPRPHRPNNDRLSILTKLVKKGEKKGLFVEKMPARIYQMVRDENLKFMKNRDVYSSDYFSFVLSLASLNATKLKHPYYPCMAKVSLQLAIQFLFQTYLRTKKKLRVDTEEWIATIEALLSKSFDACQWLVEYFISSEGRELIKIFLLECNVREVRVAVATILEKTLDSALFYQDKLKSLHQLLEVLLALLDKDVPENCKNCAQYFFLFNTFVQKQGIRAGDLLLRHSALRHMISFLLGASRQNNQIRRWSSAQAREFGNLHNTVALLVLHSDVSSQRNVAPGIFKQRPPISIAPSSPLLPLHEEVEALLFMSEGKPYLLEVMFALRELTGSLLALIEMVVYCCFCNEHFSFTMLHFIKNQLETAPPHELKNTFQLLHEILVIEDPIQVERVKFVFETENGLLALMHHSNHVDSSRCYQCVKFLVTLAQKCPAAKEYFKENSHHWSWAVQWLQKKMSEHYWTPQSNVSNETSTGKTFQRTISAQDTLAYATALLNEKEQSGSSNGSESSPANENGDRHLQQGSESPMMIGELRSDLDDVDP

N#Cc1ccc(CNC(=O)CCl)cc1
inactive: USP19 -0.0911 | USP22 0.193 | USP24 -0.183 | USP25 -0.413 | USP28 -0.49
